The values below come from article PMC4552634, “A New Set of Chemical Starting Points with Plasmodium falciparum Transmission-Blocking Potential for Antimalarial Drug Discovery” (PLoS ONE, 2015).

Screen size: about 13,000 compounds; about 3,200 (25%) showed an effect of 50% or more. The list shows a part of the results.

For the assay, the system named is P. falciparum stage V gametocytes. Also on record: BacTiter-Glo ATP luminescence viability of purified stage V gametocytes in 384-well plates, per cent inhibition versus DMSO. The following applies: 48 h, 5 µM; inhibitor.
On to `FC(F)(F)c1ccc2nc(-c3cccc(-c4ccc(CNCCc5ccncc5)cc4)c3)[nH]c2c1` [TCMDC-132845], for which the “% Inhibition” value is -28.78%.

For the molecule `COc1ccc(C(=O)Nc2ccc(-c3ccc([N+](=O)[O-])cc3)cc2)cc1CCCN(C)C` [TCMDC-132090], the “% Inhibition” value is reported as 0.6115%.

Take `O=C(/C=C/c1ccc(Cl)c(Cl)c1)NCCCCCN1CCC(C(=O)Nc2ccc(F)c(Cl)c2)CC1` [TCMDC-136112]: the “% Inhibition” value is 0.5724%.

Regarding `CCCCCCNC(=O)C1Cc2c([nH]c3ccc(C)cc23)C2(CCN(CCc3ccccc3)CC2)N1` (centres unmarked) [TCMDC-141092], the “% Inhibition” value is -44.59%.

With `NC(=O)C1CCN(Cc2cccc(-c3ccc(-c4nc5ccc(C(F)(F)F)cc5[nH]4)cc3)c2)CC1` [TCMDC-132691], the “% Inhibition” value worked out at -22.66%.

For `COc1ccc(Nc2ncc3c(-c4cccc(NC(=O)Cc5cccc(O)c5)c4)c[nH]c3n2)cc1OC` [TCMDC-135247], the “% Inhibition” value is -20.67%.

For `c1ccc(Oc2ccc(Nc3nncc4ccccc34)cc2)cc1` [TCMDC-137229], the “% Inhibition” value was 25.45%.

Consider `Cc1cc(-c2nc3cncc(-c4cccc(CN5CCCC5Cc5cccnc5)c4)c3n2C)nn1C` (centres unmarked) [TCMDC-135046], for which the “% Inhibition” value was -7.326%.

`N#Cc1ccc(-c2ccc(C(=O)NCC3CCN(CCN4CCC(c5ccc6c(c5OCC(N)=O)CCCC6)CC4)CC3)cc2)cc1` [TCMDC-134563]: the “% Inhibition” value came out at 103.8%.

As for `O=C(Nc1ccc([N+](=O)[O-])cc1Br)c1cc2ccccc2nc1Cl` [TCMDC-124537], the “% Inhibition” value is given as 29.24%.

As for `COc1ccc(CNCc2ccc(F)cc2)cc1-c1ccc(S(=O)(=O)NCCN2CCCC2)c(C)c1` [TCMDC-132224], the “% Inhibition” value turned out to be 105.7%.

Take `O=c1cnc2ccc(F)cc2n1CCN1CCC(NCc2cc(-c3ccccc3)cs2)CC1` [TCMDC-135134]: the “% Inhibition” value is recorded as -21.73%.

For `Cc1cccc(-c2c(C)nc(N)nc2N)c1` [TCMDC-138072], the “% Inhibition” value is 4.683%.

As for `COc1ccc(NC(=O)[C@H](CC(C)C)Nc2cc(C)nc(NCc3cccc(C)c3)n2)cc1` [TCMDC-134891], the “% Inhibition” value is listed as -4.805%.

For `O=C(Nc1ccc(F)c(Cl)c1)NC1CCN(c2ccnc3cc(Cl)ccc23)C1` (centres unmarked) [TCMDC-133404], the “% Inhibition” value stood at -39.28%.

Consider `CC(C)(C)c1ccc2nccc(Nc3cccc(O)c3)c2c1` [TCMDC-138884], for which the “% Inhibition” value was found to be 71.55%.

With `c1ccc(CN2CCC(NCc3ccccc3-c3ccc(CNCc4ccc5c(c4)OCO5)cc3)CC2)cc1` [TCMDC-140475], the “% Inhibition” value stood at 90.32%.

`CC(C)CCNCc1ccc(OCc2cccc(C(=O)Nc3ccccc3)c2)c(I)c1` [TCMDC-137174]: the “% Inhibition” value was determined as 28.8%.

Turning to `CC(=O)N1Cc2ccccc2C1=O` [TCMDC-131706], the “% Inhibition” value is reported as 7.417%.

Regarding `CC(C)CNCc1ccc(-c2cccc(CN(C(=O)Nc3ccccc3)C3CCN(Cc4ccccc4)CC3)c2)cc1` [TCMDC-140585], the “% Inhibition” value was found to be 74.29%.

`COc1cc2c(cc1N1CCN(C)CC1)N(C(=O)Nc1ccc(-c3ccncc3)c(Cl)c1Cl)CC2` [TCMDC-139163]: the “% Inhibition” value is recorded as -33.93%.

As for `COc1ccc(-c2cc(Nc3nc(-c4cccc(Cl)c4)nc4ccccc34)ccn2)cc1` [TCMDC-138867], the “% Inhibition” value is given as -54.58%.

For the molecule `COc1ccc(C2CC(=O)C3=C(C2)NC(C)=C(C(=O)OC(C)C)C3c2ccccc2F)cc1OC` (stereo not drawn) [TCMDC-124038], the “% Inhibition” value is on record as 37.21%.

As for `O=C(NC12CC3CC(CC(C3)C1)C2)C(=O)c1c[nH]c2ccccc12` [TCMDC-123481], the “% Inhibition” value stood at -3.925%.

For `c1ccc2c(CNCCCN3CCN(CCCNCc4c5ccccc5cc5ccccc45)CC3)c3ccccc3cc2c1` [TCMDC-137909], the “% Inhibition” value was 115.6%.

Turning to `CN(C)c1ccc(-c2csc(C(=O)NC3CCCCN(CCC(C)(C)C)C3)c2)cc1` (stereo not drawn) [TCMDC-134487], the “% Inhibition” value turned out to be -62.75%.

As to `O=C(Nc1cccc(-c2nn3ccccc3c2-c2ccnc(Nc3cccc(F)c3)n2)c1)c1c(F)ccc(F)c1Cl` [TCMDC-135830], the “% Inhibition” value is on record as 19.22%.

On to `CCc1sc(N2CCC(C)CC2)nc1C(=O)Nc1ccc(F)cc1C(F)(F)F` [TCMDC-134663], for which the “% Inhibition” value came out at -1.278%.

On to `O=C(Nc1ccc(-c2nc3ccccc3[nH]2)cc1)C1CCN(Cc2cccc(F)c2F)CC1` [TCMDC-124682], for which the “% Inhibition” value was -38.06%.

In the case of `CCC(CC)(Cc1ccccc1)NC(=O)[C@H](CC1CCCCC1)Nc1ccc(C#N)c2ccccc12` [TCMDC-136634], the “% Inhibition” value is reported as -0.7992%.

As to `CCCN1CCN(CCNc2c3ccccc3nc3ccccc23)CC1` [TCMDC-137549], the “% Inhibition” value is 102.5%.

Take `O=C(N[C@H]1CCN(Cc2ccc(OCCN3CCNCC3)c(Br)c2)C1)c1ccc(Cl)c(Cl)c1` [TCMDC-140284]: the “% Inhibition” value came out at 61.32%.

In the case of `Cc1cc(-c2cccc(CNC3CCN(C)CC3)c2)ccc1S(=O)(=O)NCc1ccccc1` [TCMDC-132379], the “% Inhibition” value is reported as 41.73%.

As for `Oc1ccccc1CN1CCCC(COC(c2ccc(F)cc2)c2ccc(F)cc2)C1` (stereo not drawn) [TCMDC-136037], the “% Inhibition” value is listed as 28.2%.

Take `O=C(Nc1ccc(Cl)cc1Cl)NC1CCN(CCCCCNC(=O)C2CC2c2ccc(Cl)c(Cl)c2)CC1` (stereo not drawn) [TCMDC-136257]: the “% Inhibition” value worked out at 1.836%.

For the molecule `COc1ccc(N2CCN(CCCCNCc3ccc(NC(=O)c4cc(Cl)cc(Cl)c4)cc3)CC2)c(OC)c1` [TCMDC-138226], the “% Inhibition” value is 99.96%.

As to `COc1ccc2nccc([C@@H](O)CN3CCC(NCc4ccc5c(c4)OCCO5)CC3)c2c1` [TCMDC-141123], the “% Inhibition” value is listed as 9.641%.

For `Cc1cc(Cl)c(S(=O)(=O)N(C)c2ccccc2)cc1OCC(=O)NC1CCCCC1` [TCMDC-124368], the “% Inhibition” value is -27.39%.

For `COc1ccc(C2CC(c3ccccc3O)=NN2C(=O)c2ccco2)cc1OC` (centres unmarked) [TCMDC-125347], the “% Inhibition” value is -56.68%.

In the case of `NC1CCN(Cc2ccc(-c3cccc(-c4nc5ccccc5[nH]4)c3)cc2)C1` (centres unmarked) [TCMDC-133879], the “% Inhibition” value came out at 58.35%.

On to `c1cc(CNC2CCCC2)cc(-c2ccc(CNc3ccc4ncccc4c3)cc2)c1` [TCMDC-140726], for which the “% Inhibition” value was found to be 91.8%.

Turning to `OCCOCn1cnc2cnc(N[C@H]3OC[C@H](O)[C@@H](O)[C@@H]3O)nc21` [TCMDC-138106], the “% Inhibition” value is recorded as 14.1%.

Take `c1ccc2sc(-c3csc(Nc4ccncc4)n3)nc2c1` [TCMDC-135159]: the “% Inhibition” value is -15.83%.

Regarding `CC(C)c1ccc(N(CC(=O)N/N=C/c2ccc(C(F)(F)F)cc2)S(=O)(=O)c2ccc(C(F)(F)F)cc2)cc1` [TCMDC-135354], the “% Inhibition” value stood at 13.17%.

With `CNC(=S)NN=C(C)c1ccccn1` [TCMDC-123475], the “% Inhibition” value turned out to be 90.46%.

`COc1cccc(NC(=O)NC2CCN(CCCCCNC(=O)/C=C/c3ccc(Cl)c(Cl)c3)CC2)c1` [TCMDC-139388]: the “% Inhibition” value amounted to 31.25%.

`CCCCCCN(CCCCCC)CC(O)c1cc(-c2ccc(Cl)cc2)nc2c(C)cc(C)cc12` (stereo not drawn) [TCMDC-125503]: the “% Inhibition” value is on record as -72.43%.

In the case of `COc1ccc2nccc(CCC3(O)CCC(NCc4cc5c(cc4F)SCC(=O)N5)CC3)c2c1` (centres unmarked) [TCMDC-141917], the “% Inhibition” value was determined as 62.44%.

Turning to `Cc1cc(C(=O)Nc2ccc3c(c2)CCN3C2CCN(Cc3cccc(F)c3F)C2)no1` (centres unmarked) [TCMDC-135079], the “% Inhibition” value amounted to -28.63%.

For `N#Cc1ccc2[nH]cc(-c3cn4cc(SC5CCCC5)ccc4n3)c2c1` [TCMDC-134705], the “% Inhibition” value is -50.98%.

Turning to `CC(=O)CC(=O)N1CCN(c2ccccc2)CC1` [TCMDC-125502], the “% Inhibition” value is given as -5.255%.

Regarding `CCCOc1c(CCNCCCCNCCc2ccc3ccccc3c2OCCC)ccc2ccccc12` [TCMDC-137950], the “% Inhibition” value was determined as 113.4%.

With `COc1ccc2nccc(N3CCC(NCc4ccc5c(n4)NC(=O)CS5)CC3)c2n1` [TCMDC-134652], the “% Inhibition” value is 3.663%.

Take `N#Cc1ccc2c(c1)CCN(CCC1CCC(NC(=O)c3cccc(-c4ccc(F)cc4)c3)CC1)CC2` (centres unmarked) [TCMDC-139679]: the “% Inhibition” value is listed as -51.12%.

For the molecule `COc1cccc(N(CCCN2C(=O)c3cccc4cccc(c34)C2=O)C(=O)c2ccccc2C)c1` [TCMDC-124157], the “% Inhibition” value is on record as 34.34%.

As to `O=C(/C=C/c1ccc(Cl)c(Cl)c1)NC1CCC(CN2CCC(c3nc4ccc(O)cc4[nH]3)CC2)CC1` (centres unmarked) [TCMDC-140227], the “% Inhibition” value is given as 3.463%.

In the case of `CCOc1cc(/C=N/Nc2nc3ccccc3[nH]2)ccc1OCc1ccc([N+](=O)[O-])cc1` [TCMDC-124191], the “% Inhibition” value is recorded as -53.42%.

Regarding `Cc1nc2c(=O)sc3ccccc3c2n1Cc1ccccc1` [TCMDC-125754], the “% Inhibition” value is given as -11.8%.

With `O=C(CC1CCCC1)N(CC1CCN(Cc2ccc(C(F)(F)F)cc2)CC1)c1ccc(N2CCOCC2)c(F)c1` [TCMDC-135855], the “% Inhibition” value was 9.841%.

Consider `O=C(O)C(F)(F)F.c1cc(-c2ccc(CN3CCN(c4ccncc4)CC3)cc2)cc(-c2nc3ccccc3[nH]2)c1` [TCMDC-132556], for which the “% Inhibition” value was 5.696%.

For `Cc1ccc2nc(NC#N)[nH]c2c1` [TCMDC-131394], the “% Inhibition” value is on record as 6.156%.

On to `O=C(N[C@H]1CCCC[C@H]1C(=O)O)c1ccccc1` [TCMDC-124293], for which the “% Inhibition” value was -3.601%.

Take `O=C(NC1CCCc2ccccc21)C1CCCN(C(=O)c2ccc(O)c(-c3ccc(Cl)c(Cl)c3)c2)C1` (centres unmarked) [TCMDC-140890]: the “% Inhibition” value is 19.76%.

As for `Cc1cccc2[nH]c(-c3cccc(-c4cccc(NC(=O)C5CC(=O)Nc6ccccc65)c4)c3)nc12` (stereo not drawn) [TCMDC-137097], the “% Inhibition” value stood at 79.84%.

With `CC(C)Cc1nc(N)nc(N)c1-c1ccc(Cl)cc1` [TCMDC-137932], the “% Inhibition” value came out at 19.17%.
